Drawing on PubChem BioAssay (NCI), this text covers growth for 15 compounds.

Among the test systems are T-47D breast; BT-549 breast; MDA-MB-435 melanoma; SW-620 colon; MCF7 breast; HCT-116 colon; HCC-2998 colon; KM12 colon.
What all share (assay): NCI-60 one-dose screen, 48 h (100 = growth as untreated, 0 = no growth, -100 = all killed)
What all share (details): 10 µM unless noted

Compounds without any hit were thinned out: in the full panel of roughly 83,000, 20% have a hit.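 The test compound was applied at a single concentration to cells in 96-well plates for 48 hours, and percent growth was recorded.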 Values without a mark were called inactive. Activity calls are given as the source filed them. Rule for the calls: active = growth percent below 10; inactive = the rest.

On to `COc1cc(C2C(C(=O)OCc3ccccc3)=C(C)NC(C)=C2C(=O)OCc2ccccc2)cc(OC)c1OC`, for which the growth in the assay on T-47D breast was 11.9%; in the assay with BT-549 breast, 34%; in the assay on MDA-MB-435 melanoma it was 27.3%; in the assay on SW-620 colon, 40.3%; in the assay with MCF7 breast it was 10.4%; in the assay on HCT-116 colon, 17.1%. Besides, the growth was 52% with HCC-2998 colon and 19.4% with KM12 colon.
With `NS(=O)(=O)c1ccc(NC(=O)/C(=C\c2ccc(Cl)cc2Cl)NC(=O)c2ccccc2)cc1`, the growth was 87.5% in the assay on T-47D breast; 89.1% with BT-549 breast; 97.7% in the assay on MDA-MB-435 melanoma; 104% in the assay with SW-620 colon; 90.1% with MCF7 breast; 97.3% in the assay with HCT-116 colon. For the same compound, the figures for the growth in the assay on HCC-2998 colon and with KM12 colon were 103% and 102%, respectively.
Consider `COc1ccccc1N(C(C)=O)C1=C(Cl)C(=O)c2ccccc2C1=O`, for which the growth in the assay with T-47D breast was -33.1% (active); with BT-549 breast it was -4.47% (active); with MDA-MB-435 melanoma, -13.3% (active); with SW-620 colon it was -65.2% (active); in the assay on MCF7 breast, 11.8%; in the assay on HCT-116 colon, -29.1% (active). Moreover, the growth with HCC-2998 colon was 19.5%; in the assay with KM12 colon, -11.4% (active).
With `CNC(=O)c1cc(Oc2ccc3c(c2)sc2nc(-c4ccc(OC)cc4)cn23)ccn1`, the growth is 46.4% in the assay on T-47D breast; 52.4% with BT-549 breast; 5.17% (active) in the assay with MDA-MB-435 melanoma; 77.7% in the assay with SW-620 colon; 12.9% in the assay with MCF7 breast; 16% with HCT-116 colon. Besides, the figures for the growth in the assay on HCC-2998 colon and in the assay with KM12 colon were 17.4% and 58.9%, respectively.
As for `CC(=O)c1sc2sc(C(C)=O)c(C)c2c1C`, the growth was 89% in the assay with T-47D breast; 105% in the assay on BT-549 breast; 102% in the assay on MDA-MB-435 melanoma; 102% in the assay on SW-620 colon; 73.1% with MCF7 breast; 83.1% with HCT-116 colon. The growth in the assay with HCC-2998 colon is 102%; with KM12 colon, 107%.
Turning to `Cc1cc2c(cc1C)N(C(=O)CCl)CC(=O)N2`, the growth in the assay on T-47D breast was 15.6%; in the assay on BT-549 breast, 18.9%; with MDA-MB-435 melanoma it was 54.9%; in the assay with SW-620 colon it was -48.2% (active); in the assay with MCF7 breast, 19.6%; with HCT-116 colon, -10.9% (active). For the same compound, the figures for the growth in the assay with HCC-2998 colon and in the assay on KM12 colon were 71.6% and 60.2%, respectively.
In the case of `CC(=O)OC[C@]12CC[C@@H]([C@@H](C)c3nnc(-c4ccncc4)o3)[C@@H]1[C@H]1CC[C@@H]3[C@@]4(C)CC[C@H](OC(C)=O)C(C)(C)[C@@H]4CC[C@@]3(C)[C@]1(C)CC2`, the growth with T-47D breast was 66.5%; with BT-549 breast, 74.6%; with MDA-MB-435 melanoma, 87%; with SW-620 colon, 66.3%; in the assay with MCF7 breast, 84.9%; with HCT-116 colon, 45.2%. For the same compound, the growth was 101% with HCC-2998 colon and 93.5% in the assay with KM12 colon.
On to `COc1ccc(NC(=O)Nc2ccc(OCCCCCC(=O)NO)cc2)cc1`, for which the growth was 107% with T-47D breast; 99.5% in the assay with BT-549 breast; 94% in the assay with MDA-MB-435 melanoma; 99.7% in the assay on SW-620 colon; 98.3% with MCF7 breast; 92.3% with HCT-116 colon. In addition, the values for the growth with HCC-2998 colon and in the assay with KM12 colon were 110% and 103%, respectively.
Take `CN1CCN(c2ccc(NC(=O)c3cncnc3Nc3ccc(OCc4cccc(F)c4)c(Cl)c3)cc2)CC1`: the growth in the assay on T-47D breast is 72.9%; with BT-549 breast it was 102%; with MDA-MB-435 melanoma, -72.3% (active); in the assay on SW-620 colon it was -30.5% (active); with MCF7 breast, 13.4%; with HCT-116 colon, 17.4%. Besides, the growth in the assay with HCC-2998 colon is 71.5%; with KM12 colon, 75.8%.
Consider `COc1cc2c(c(OC)c1OC)C(=O)CC(c1cccc(NC(=O)c3ccc(C#N)cc3)c1)O2` (stereo not given), for which the growth is 8.42% (active) in the assay with T-47D breast; 43.7% in the assay with BT-549 breast; 74% in the assay on MDA-MB-435 melanoma; 95.9% in the assay with SW-620 colon; 65.6% in the assay with MCF7 breast; 62% in the assay with HCT-116 colon. Further, the figures for the growth in the assay with HCC-2998 colon and with KM12 colon were 101% and 70.9%, respectively.
As for `C#CCn1cnc2cnc(Nc3cccc(NC(=O)C=C)c3)nc21`, the growth in the assay on T-47D breast is 66% [6.25 µM]; in the assay with BT-549 breast it was 60.9% [6.25 µM]; in the assay on MDA-MB-435 melanoma it was 60.6% [6.25 µM]; in the assay with SW-620 colon it was 91.2% [6.25 µM]; with MCF7 breast it was 77.4% [6.25 µM]; in the assay with HCT-116 colon it was 86.4% [6.25 µM]. In addition, the growth is 97.9% [6.25 µM] with HCC-2998 colon and 91.9% [6.25 µM] in the assay with KM12 colon.
Take `CCNC(=O)Oc1ccc(/C(=C(/CC)Cc2ccccc2)c2ccc(OCCN3CCCC3)cc2)cc1`: the growth was 68.3% in the assay on T-47D breast; 100% in the assay with BT-549 breast; 102% in the assay on MDA-MB-435 melanoma; 99.6% in the assay on SW-620 colon; 35.9% in the assay with MCF7 breast; 72.1% in the assay on HCT-116 colon. Besides, the results for the growth in the assay with HCC-2998 colon and in the assay with KM12 colon were 91.3% and 98%, respectively.
For the compound `CN(C)c1ccc(/C=C(\C#N)c2cc3ccccc3[nH]2)cc1`, the growth in the assay with T-47D breast is 36.1%; with BT-549 breast it was 42.4%; with MDA-MB-435 melanoma, -25.4% (active); in the assay with SW-620 colon, 13.2%; in the assay with MCF7 breast, 19.9%; in the assay on HCT-116 colon, 11.5%. The growth with HCC-2998 colon is 45.5%; in the assay on KM12 colon it was 24.9%.
With `COc1ccc(CCN(CC(=O)N(CC(N)=O)C2CCC[C@@H]2OCc2ccccc2)C(=O)CN(C(=O)CN(CCc2ccc(Cl)cc2)C(=O)CN(C(=O)CN(C)Cc2ccccc2F)[C@H](C)C2CCCCC2)[C@H](C)C2CCCCC2)cc1OC` (stereo not given in full), the growth in the assay on T-47D breast is 27%; in the assay on BT-549 breast, 47.3%; with MDA-MB-435 melanoma, 26%; in the assay with SW-620 colon, 53.2%; in the assay on MCF7 breast, 14.1%; with HCT-116 colon, 22.4%. Besides, the growth in the assay on HCC-2998 colon was 0.406% (active); with KM12 colon it was 20.2%.
Consider `Cc1nn(-c2cc(NC3CCC(O)CC3)c3c(=O)[nH]c(CCC(F)(F)F)cc3c2)c2c1C(=O)CC(C)(C)C2` (stereo not given), for which the growth with T-47D breast was 62.9%; in the assay on BT-549 breast, 43.8%; in the assay with MDA-MB-435 melanoma, 19.3%; in the assay on SW-620 colon, 24.1%; in the assay on MCF7 breast it was 26.5%; in the assay on HCT-116 colon, 38%. For the same compound, the growth is 10.9% with HCC-2998 colon and 23.4% in the assay on KM12 colon.
